The values that follow come from PubChem BioAssay AID1159606 (Sanford-Burnham Center for Chemical Genomics, 2016).

The whole screen tested about 360,000 compounds, of which about 7,300 (2%) were called active. The sample holds actives, similar compounds and a random draw of the others, so the mix is not that of the screen. A number with no mark means an inactive call. Rule as the data show it: active = inhibition above about 50%; inactive = the rest.

A short description of this test: blockers of TWEAK-induced Fn14 reporter activity – luciferase reporter cells, uHTS, primary screen (AID 1159606). To be noted: TWEAK-stimulated Fn14 reporter cells, luciferase luminescence, 8 h; at 10 µM; active compounds read high.
As for `COc1ccc(N2C(=O)CCC(C(=O)Nc3ccccn3)C2c2ccc(OC)c(OC)c2)cc1` (stereo not drawn), the inhibition is 2.83%.
Take `O=C(Nc1ccccc1)Nc1nnc(COc2ccccc2F)s1`: the inhibition is -8.31%.
As for `COc1ccc(-c2noc(CNC(=O)C(C)Oc3ccccc3)n2)cc1` (stereo not drawn), the inhibition is -2.29%.
As for `CC(C)=CC(=O)Nc1nnc(-c2ccc(F)cc2)s1`, the figure is -55.7%.
As for `Cc1cc(C)c(S(=O)(=O)NN=C2c3ccccc3[C@H]3Cc4csc[n+]4[C@@H]23)c(C)c1`, the figure is 13.8%.
Consider `COC(=O)N(C)C[C@@H]1OCc2cnnn2CCCC(=O)N([C@@H](C)CO)C[C@@H]1C`, for which the inhibition is 19.1%.
Take `CCOC(=O)Cc1csc(NC(=O)CN(C)S(=O)(=O)c2ccc3c(c2)CCC(=O)N3)n1`: the inhibition is 1.66%.
As for `CC(Oc1ccc2c(-c3ccccc3)cc(=O)oc2c1)C(=O)NC(Cc1c[nH]c2ccccc12)C(=O)O` (stereo not drawn), the figure is -2.3%.
For the compound `C[C@H]1[C@H]2c3nc4ccccc4n3C[C@H]1ON2C1CCCCC1`, the inhibition is -8.66%.
With `Cc1noc(C)c1S(=O)(=O)N1CCCC(C(=O)Nc2nccs2)C1` (stereo not drawn), the inhibition is 4.3%.
Then `O=C(NCc1cccnc1)c1ccc2nc([C@@H]3O[C@H](CO)[C@H](O)[C@H](O)[C@H]3O)[nH]c2c1`, with 13.3%; and `O=C(CSc1nc2ccccc2c(=O)n1Cc1ccc(F)cc1)NCC1CCCO1` (stereo not drawn), with -1.57%; and `COC(=O)[C@]12CCCCC=C1N(Cc1cccc3ccccc13)C(=O)[C@H](CC(=O)N1CCOCC1)C2`, with -1.32%.
For `COc1ccc(C2CC(c3cccc(OC)c3)=NN2c2ccc(S(N)(=O)=O)cc2)cc1` (stereo not drawn), the inhibition is -3.98%.
For the compound `CCCCCCCCN1C(=O)[C@H](CC(=O)NCc2cccc3ccccc23)C[C@@]2(C(=O)OC)CCCCC=C12`, the inhibition is -1.79%.
As for `COc1cccc(C2c3[nH]c4ccccc4c3CCN2Cc2cccc(C)n2)c1` (stereo not drawn), the figure is 1.39%.
Take `O=C(NCc1ccccn1)[C@@H]1CCCN1C(=O)[C@@H]1CCCN1C(=O)c1ccccc1`: the inhibition is 7.41%.
Turning to `CC(=O)Nc1ccc(C=CC(=O)c2ccc([N+](=O)[O-])cc2)cc1`, the inhibition is 5.86%.
As for `O=C(NCC(c1cccs1)N1CCOCC1)c1cc(Cl)ccc1[N+](=O)[O-]` (stereo not drawn), the inhibition was 7.3%.
For the compound `CCc1nc2ccc(C(=O)NC3CCN(Cc4ccccc4)CC3)cn2c1N(CC)CCOC`, the inhibition is -14.1%.
On to `Clc1ccc(-n2nnnc2-c2cnc(-c3ccccn3)nc2-c2cccs2)cc1`, for which the inhibition is 10%.
Regarding `CCCNC(=O)C1(C)CCN(C(=O)c2ccc(F)cc2Cl)C1` (stereo not drawn), the inhibition was 2.61%.
Regarding `CCC(=O)N(Cc1cc2ccccc2[nH]c1=O)c1ccc(OC)cc1`, the inhibition is -8.72%.
Then `COc1cccc(-n2c(SCC(=O)NC3CCS(=O)(=O)C3)nc3ccccc3c2=O)c1` (stereo not drawn), with 6.23%; and `CCCCN1C(=O)c2ccc(C(=O)Nc3ccc(S(=O)(=O)N(C)C)cc3)cc2C1=O`, with 33.8%; and `O=C(NNS(=O)(=O)c1ccccc1)c1cnn(-c2ccc(Cl)cc2)c1C(F)(F)F`, with 4.65%.
As for `CCCCNC(=O)C[C@@H]1C[C@@]2(C(=O)OCC)CCC=C2N(Cc2cccc3ccccc23)C1=O`, the inhibition is 14.7%.
With `CC(C)n1cnc2c(Nc3cccc(Cl)c3)nc(N(CCO)CCCO)nc21`, the inhibition was 54.7% (active).
Consider `CC(=O)c1cccc(NC(=S)N2CCN(S(C)(=O)=O)CC2)c1`, for which the inhibition was -22.1%.
For `C=CCC[C@@H](CCCCC)OC(=O)/C=C/[C@@H](O)[C@H](O)C[C@H](O)CC=C`, the inhibition was 2.81%.
As for `Cc1ccc(C2=NN(C(=O)CSc3nc(N)cc(N)n3)C(c3ccco3)C2)cc1` (stereo not drawn), the figure is 9.43%; as for `COc1cc(C#Cc2ccc3cc(CCCO)oc(=O)c3c2)cc(OC)c1`, 18.9%; as for `CCCc1cc(C(=O)Nc2ccc(Cl)cn2)cs1`, 58.8% (active).
Consider `O=C(NCc1cccc(C(F)(F)F)c1)c1ccc2sc(COCCO)nc2c1`, for which the inhibition was -7.3%.
Take `OC[C@@H]1CN(Cc2ccc(-c3ccccc3)cc2)C[C@H](n2cnc3c(NC4CCCC4)ncnc32)O1`: the inhibition is 69.7% (active).
For `O=c1ccc2c(-c3ccccc3S(=O)(=O)O)c3ccc(O)c(O)c3oc-2c1O`, the inhibition is 78% (active).
Turning to `OC[C@@H]1CN(Cc2ccc(F)cc2)C[C@H](n2cnc3c(NC4CCCC4)ncnc32)O1`, the inhibition was 0.72%.
As to `CCCCCn1nnnc1C1c2ccccc2C(=O)N1Cc1ccco1` (stereo not drawn), the inhibition was 16.5%.
`Cc1nn(-c2ccccc2)c(C)c1NC(=O)COc1ccc(Cl)cc1Cl`: the inhibition was 86.4% (active).
Consider `CCOc1ccc(S(=O)(=O)N2CCN=C2Cc2ccccc2)cc1C`, for which the inhibition was -1.14%.
As for `N/C(=N\OC(=O)c1ccc([N+](=O)[O-])cc1)c1ccccn1`, the figure is 77.4% (active).
For the compound `CCc1ccc(C(CNc2nc(C(F)(F)F)nc3ccccc23)N(C)C)cc1` (stereo not drawn), the inhibition is 9.86%.
In the case of `COc1ccc2nc(-c3ccccn3)ccc2c1`, the inhibition is 61.3% (active).
Consider `C[C@@H]1CN([C@@H](C)CO)C(=O)CCCn2nncc2CO[C@H]1CN(C)C(=O)Nc1ccc(C(F)(F)F)cc1`, for which the inhibition was 106% (active).
As to `O=C(Nc1cccc(Cl)c1)C1CCCN(c2cnccn2)C1` (stereo not drawn), the inhibition was -12.7%.
Turning to `Cc1ccc(C(=O)/C=C/Nc2ccc(S(=O)(=O)Nc3onc(C)c3C)cc2)cc1`, the inhibition was -32%.
With `CCc1cccc(C)c1N(C(=O)Cn1c(CO)nc2ccccc21)C(C)COC` (stereo not drawn), the inhibition is -17.5%.
With `OC(CN=c1sc2ccccc2n1CC(O)COc1ccccc1)COc1ccccc1` (stereo not drawn), the inhibition is 70.7% (active).
For `CCN(CC)S(=O)(=O)c1cccc(C(=O)NCC(=O)OCC(=O)NCc2ccccc2)c1`, the inhibition is 0.62%.
As for `CN(C)c1ccc2c(=O)[nH][nH]c(=O)c2c1`, the figure is -6.35%; as for `C[C@H]1COc2cc(N3CCSCC3)ccc2S(=O)(=O)N1`, -13.1%; as for `CC(=O)c1c(C)[nH]c(C(=O)OCC(=O)Nc2c(C)cccc2C)c1C`, 12.5%.
As to `Cc1ccc(NC(=O)c2cccc(S(=O)(=O)N3CCCc4ccccc43)c2)nc1`, the inhibition is 58.7% (active).
As for `CCOc1ccc(NC(=O)c2ccc(NC(=O)CN3C(=O)C(=O)N(CC(C)C)C3=O)cc2)cc1`, the figure is -46.8%.
As for `CN(C(=O)COC(=O)Cn1cnc2c1c(=O)n(C)c(=O)n2C)C1(C#N)CCCCC1`, the figure is -7.55%; as for `O=C1CCCCN1CCCC(=O)N1CCCC(Nc2ccc(F)cc2)C1` (stereo not drawn), 10.3%.
Then `Nc1nc(-c2sc3nc4c(cc3c2N)CCCC4)nc(N2CCOCC2)n1`, with -10.3%; and `c1c2c(cc3sc(N4CCCCC4)nc13)OCCO2`, with 98.9% (active).
